# Reference: PMC8384837, “Expanding the binding specificity for RNA recognition by a PUF domain”
# Legend:
# Assay in all cases: yeast three-hybrid, YBZ-1, SC-Leu-His + 0.5 mM 3-AT, 4 days
# Conditions in all cases: tags: N-Gal4 AD-HA kept; label: inside an RPR1-promoter hybrid RNA with tandem MS2 sites; ssRNA
# [1] = biological target: PUM1 PUF domain R8-VHR (Homo sapiens, UniProt Q14671 828-1176, N1122V;Y1123H;Q1126R)
# How it was run: (§1)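 Pumilio-1 PUF domain libraries, randomized at the three base-contacting residues of each repeat, were co-expressed with matching RNA elements from a centromeric plasmid in strain YBZ-1, which carries a LexA–MS2 coat fusion and a HIS3 reporter. Transformants grew for four days on SC-Leu (input) or on SC-Leu-His + 0.5 mM 3-AT (selection), and the repeat regions were PCR-amplified and Illumina-sequenced. The interaction score is the log change in variant frequency from input to selection. That logarithm is base 2, with a pseudocount of 1 where a variant was absent.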
# [2] = biological target: PUM1 PUF domain R8-HFS (Homo sapiens, UniProt Q14671 828-1176, N1122H;Y1123F;Q1126S)
# How it was run: as §1
# [3] = biological target: PUM1 PUF domain R3-LYA (Homo sapiens, UniProt Q14671 828-1176, C935L;R936Y;Q939A)
# How it was run: as §1
# [4] = biological target: PUM1 PUF domain R5-PRA (Homo sapiens, UniProt Q14671 828-1176, C1007P;Q1011A)
# How it was run: as §1
# [5] = biological target: PUM1 PUF domain R4-DWE (Homo sapiens, UniProt Q14671 828-1176, N971D;H972W;Q975E)
# How it was run: as §1
# [6] = biological target: PUM1 PUF domain R1-KLL (Homo sapiens, UniProt Q14671 828-1176, S863K;R864L;Q867L)
# How it was run: as §1
# [7] = biological target: PUM1 PUF domain R7-KRS (Homo sapiens, UniProt Q14671 828-1176, S1079K;N1080R;E1083S)
# How it was run: as §1
# [8] = biological target: PUM1 PUF domain R3-TME (Homo sapiens, UniProt Q14671 828-1176, C935T;R936M;Q939E)
# How it was run: as §1
# [9] = biological target: T1, PUM1 PUF domain R6-HFG (Homo sapiens, UniProt Q14671 828-1176, N1043H;Y1044F;Q1047G)
# T1 sequence: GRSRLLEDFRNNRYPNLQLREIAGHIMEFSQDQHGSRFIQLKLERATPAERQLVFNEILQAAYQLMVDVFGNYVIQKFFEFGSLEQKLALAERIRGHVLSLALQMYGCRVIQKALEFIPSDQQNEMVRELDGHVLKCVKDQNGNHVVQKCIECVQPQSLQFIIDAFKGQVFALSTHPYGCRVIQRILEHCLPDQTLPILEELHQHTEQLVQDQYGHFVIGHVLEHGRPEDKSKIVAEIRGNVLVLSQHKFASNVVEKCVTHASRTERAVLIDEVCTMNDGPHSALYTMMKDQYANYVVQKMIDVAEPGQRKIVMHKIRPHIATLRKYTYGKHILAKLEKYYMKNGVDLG
# How it was run: as §1
# [10] = biological target: PUM1 PUF domain R7-KGS (Homo sapiens, UniProt Q14671 828-1176, S1079K;N1080G;E1083S)
# How it was run: as §1
sequence,measurement,setting,value
GGCUAGAACUAGUGGAUCCCCCGGCGCCCGGCGGCUCGAGCCCGGGUAAGCGUAAAUAGUCUGCAUGCCGCCGGGCGCCAUGCCUGCAGGUCGACUCUAGAAAACAUG,binding signal,[1],3.33 log2 enrichment (interaction score)
same,binding signal,[2],2.47 log2 enrichment (interaction score)
GGCUAGAACUAGUGGAUCCCCCGGCGCCCGGCGGCUCGAGCCCGGGUAAGUGUAAUUAGUCUGCAUGCCGCCGGGCGCCAUGCCUGCAGGUCGACUCUAGAAAACAUG,binding signal,[3],4.81 log2 enrichment (interaction score)
GGCUAGAACUAGUGGAUCCCCCGGCGCCCGGCGGCUCGAGCCCGGGUAAGUGUUAAUAGUCUGCAUGCCGCCGGGCGCCAUGCCUGCAGGUCGACUCUAGAAAACAUG,binding signal,[4],2.94 log2 enrichment (interaction score)
GGCUAGAACUAGUGGAUCCCCCGGCGCCCGGCGGCUCGAGCCCGGGUAAGUGUAGAUAGUCUGCAUGCCGCCGGGCGCCAUGCCUGCAGGUCGACUCUAGAAAACAUG,binding signal,[5],4.93 log2 enrichment (interaction score)
GGCUAGAACUAGUGGAUCCCCCGGCGCCCGGCGGCUCGAGCCCGGGUAAGUGUAAAUCGUCUGCAUGCCGCCGGGCGCCAUGCCUGCAGGUCGACUCUAGAAAACAUG,binding signal,[6],4.54 log2 enrichment (interaction score)
GGCUAGAACUAGUGGAUCCCCCGGCGCCCGGCGGCUCGAGCCCGGGUAAGUCUAAAUAGUCUGCAUGCCGCCGGGCGCCAUGCCUGCAGGUCGACUCUAGAAAACAUG,binding signal,[7],4.34 log2 enrichment (interaction score)
GGCUAGAACUAGUGGAUCCCCCGGCGCCCGGCGGCUCGAGCCCGGGUAAGUGUAAGUAGUCUGCAUGCCGCCGGGCGCCAUGCCUGCAGGUCGACUCUAGAAAACAUG,binding signal,[8],4.56 log2 enrichment (interaction score)
same,binding signal,[3],4.73 log2 enrichment (interaction score)
GGCUAGAACUAGUGGAUCCCCCGGCGCCCGGCGGCUCGAGCCCGGGUAAGUGUAAAUAGUCUGCAUGCCGCCGGGCGCCAUGCCUGCAGGUCGACUCUAGAAAACAUG,binding signal,[9],5.43 log2 enrichment (interaction score)
same,binding signal,[4],4.36 log2 enrichment (interaction score)
same,binding signal,[1],3.13 log2 enrichment (interaction score)
same,binding signal,[3],2.44 log2 enrichment (interaction score)
GGCUAGAACUAGUGGAUCCCCCGGCGCCCGGCGGCUCGAGCCCGGGUAAGUUUAAAUAGUCUGCAUGCCGCCGGGCGCCAUGCCUGCAGGUCGACUCUAGAAAACAUG,binding signal,[10],3.39 log2 enrichment (interaction score)
same,binding signal,[7],2.06 log2 enrichment (interaction score)
GGCUAGAACUAGUGGAUCCCCCGGCGCCCGGCGGCUCGAGCCCGGGUAAGUGUGAAUAGUCUGCAUGCCGCCGGGCGCCAUGCCUGCAGGUCGACUCUAGAAAACAUG,binding signal,[4],1.9 log2 enrichment (interaction score)
GGCUAGAACUAGUGGAUCCCCCGGCGCCCGGCGGCUCGAGCCCGGGUAAGUGUAAAUUGUCUGCAUGCCGCCGGGCGCCAUGCCUGCAGGUCGACUCUAGAAAACAUG,binding signal,[6],3.14 log2 enrichment (interaction score)
